D1 antag = human D1 dopamine receptor antagonism. P21728. 3.2% of 360,000 active. AID 504652. HEK293 TREx D1 cells, calcium flux, dopamine EC80; active compounds read low. activity change, negative = inhibition, % at 10 µM; in the data active = activity change below about -30%; note: % is set by controls: 0 for no effect and ±100 for the full control effect
Target sequence (P21728 whole entry, looked up): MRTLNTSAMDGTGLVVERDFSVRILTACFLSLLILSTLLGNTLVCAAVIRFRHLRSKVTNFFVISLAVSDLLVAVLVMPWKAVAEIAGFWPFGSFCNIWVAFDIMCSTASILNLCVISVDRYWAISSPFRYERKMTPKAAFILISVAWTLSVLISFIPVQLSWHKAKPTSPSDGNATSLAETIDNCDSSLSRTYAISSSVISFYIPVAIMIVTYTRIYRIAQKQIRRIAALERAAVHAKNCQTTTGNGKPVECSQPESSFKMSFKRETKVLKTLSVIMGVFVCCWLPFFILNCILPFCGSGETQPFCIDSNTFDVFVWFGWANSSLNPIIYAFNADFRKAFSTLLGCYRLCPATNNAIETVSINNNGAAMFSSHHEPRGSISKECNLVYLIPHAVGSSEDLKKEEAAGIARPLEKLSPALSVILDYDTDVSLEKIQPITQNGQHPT
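Allosteric or orthosteric antagonism assessed as attenuation of the calcium response to EC80 dopamine, added 180 s after compound, in induced HEK293 Trex D1 cells loaded with no-wash calcium dye.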
TRHR ag = activates the human TRH receptor. P34981. TRHR cells, calcium flux fluo-8, FDSS agonist mode. activation, % at 2 µM. 0.18% of 360,000 active. AID 493084; note: 0% is about no effect
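In this calcium-flux screen, cells bearing human TRHR are dye-loaded with fluo-8, baselined for 10 cycles, then exposed to library compounds; positive kinetic calcium responses during the agonist phase mark hits, with TRH as control.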
TRHR PAM = allosteric enhancers of human TRH receptor. AID 493056. 0.66% of 360,000 active. enhancement, % at 2 µM. TRHR cells, fluo-8 calcium fluorescence, EC20 TRH enhancement. P34981; in the data active = enhancement above about 30%; note: 0% is about no effect
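TRHR-expressing cells loaded with fluo-8 calcium dye were read kinetically (ex 480/em 530) during compound addition, then stimulated with an EC20 of TRH (10 nM final). Enhancement of the Gq-mediated intracellular calcium response was scored.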
D1 agonist = activates the human D1 dopamine receptor | P21728 | HEK293 T-REx D1 cells, calcium flux, agonist mode | activation, % at 2 µM | 1% of 360,000 active; note: 0% is about no effect
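Inducible HEK293 T-REx D1 cells, force-coupled to calcium signalling, were plated at 4000 cells/well with tetracycline and held overnight at 30 C. After no-wash calcium dye loading, compound-evoked calcium rise over 180 s flagged agonists.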
D1 PAM = enhances dopamine response at the human D1 receptor; potentiation, % at 10 µM; AID 504651; HEK293 TREx D1 cells, calcium flux, dopamine EC20 potentiation; 0.036% of 360,000 active; in the data active = potentiation above about 30%; note: 0% is about no effect
Numbers without * were called inactive; / = not tested or not shown; ! = not active in a repeat. Hits are enriched below; roughly 4.7% of the tested compounds scored in any of these assays. Cut-off read from the data, not from the text of the source, unless noted: active = activation above about 30%; inactive = the rest.

SMILES | D1 antag | TRHR ag | TRHR PAM | D1 agonist | D1 PAM
Cc1cccc(OCC(=O)Nc2cccc3cccnc23)c1C | -45* | -1 | 5 | 5 | 1
COc1ccc2c(c1)CCc1c(C(=O)Nc3c(C)nn(Cc4ccccc4)c3C)noc1-2 | -32*! | -2 | -4 | 18 | -2
COc1ccccc1NC(=O)CSCc1cc(=O)c2cccc(Cl)c2[nH]1 | -48* | 0 | 4 | 1 | -1
CC(C)C(=O)Nc1cccc(NC(=O)c2cccc(Br)c2)c1 | -32* | 0 | -4 | 5 | -11
Cc1ccc(/C=C/c2onc(C)c2S(=O)(=O)N2CCC(C(=O)Nc3ccc(C)c(N(C)C)c3)CC2)cc1 | -13 | 0 | 3 | 4 | -3
COc1ccc(CNC(=O)C2CCCN(C(=O)N3CCOc4ccccc43)C2)cc1 (stereo not given) | -6 | 1 | -6 | 3 | 0
CCOC(=O)c1ccc2c(c1)N(CC(=O)N1CCCC1)C(=O)C(C)(C)O2 | -10 | 0 | 36* | 0 | 0
COc1cc(O)oc1C=Nc1ccc(Oc2ccccc2)cc1 | 9 | 0 | -3 | 2 | -8
Cc1ccc(C(=O)NNC(=S)NC(=O)c2ccco2)cc1 | -11 | 11 | 5 | 59* | -8
Cc1cc2[nH]c(=O)c(=O)[nH]c2cc1S(=O)(=O)N1CCN(c2cccc(C(F)(F)F)c2)CC1 | -62*! | -1 | 7 | 2 | -9
CC(=O)c1cc(C(=O)Nc2cccc(C)c2)c2ccccn12 | -11 | 0 | 1 | 4 | -1
Cc1ccc(C(=O)NCC(=O)OC(C(=O)Nc2cc(C(F)(F)F)ccc2Cl)c2ccccc2)cc1 (stereo not given) | 11 | 3 | -10 | 2 | 1
CC(C)Oc1ccc(CNC(=O)c2ccc3c(c2)N(Cc2ccc(F)cc2)CCS3)cc1 | 7 | 0 | -7 | -1 | 0
Cc1ccc(N=CC=C2OC(C)(C)C(C)(C)O2)c(C)c1 | -42* | 0 | 4 | 1 | -3
O=C(NCc1ccc2c(c1)OCO2)C(=O)NCC1OCCN1S(=O)(=O)c1ccc(Cl)cc1 (stereo not given) | -31* | -1 | -4 | 3 | -3
CC(C)c1nn2c(=O)cc(COC(=O)CNC(=O)c3ccccc3Cl)nc2s1 | -20 | 0 | 4 | 1 | -5
CCOc1ccc(NC(=O)C2CCC(CNS(=O)(=O)c3ccc4c(c3)CCCC(=O)N4)CC2)cc1 (stereo not given) | 3 | 0 | -3 | 1 | 2
O=C(Cc1cccc(C(F)(F)F)c1)NCC(=O)Nc1cc(Cl)ccc1Cl | 7 | 0 | -2 | 3 | 32*
COc1ccc(C(C)NC(=O)C2CCCC2)cc1OC (stereo not given) | -48* | 0 | 7 | 8 | 5
O=C(c1cscn1)N1CCCC(N2CCN(c3ccc(F)cc3)CC2)C1 (stereo not given) | -8 | 0 | 22 | 2 | 6
CCOc1ccc(/C=C/C2=Cc3c(sc(NC(=O)CSc4n[nH]c(N)n4)c3C#N)C(C)(C)C2)cc1 | 97 | 19 | 14 | 60* | 31*
COc1ccc(CNC(=O)c2cnc3sc(N4CCC(C)CC4)nn3c2=O)c(OC)c1 | -11 | -1 | 0 | 6 | -2
O=C(Cn1c(=O)oc2cc(S(=O)(=O)NCc3ccccc3)ccc21)NCc1ccccc1Cl | -6 | 0 | -7 | 18 | -4
COc1ccc(O)c(/C=N/n2c(-c3ccco3)csc2=Nc2cccnc2)c1 | -42* | 0 | -3 | 4 | -5
CCOc1cccc(Nc2nn(-c3ccc(OC(F)(F)F)cc3)nc2C(C)=O)c1 | 5 | 0 | 0 | 0 | -2
SMILES | D1 antag | TRHR ag | TRHR PAM | D1 agonist | D1 PAM
Cn1nc(C(F)(F)F)c2cc(C(=O)Nc3ccc(C(F)(F)F)cc3)sc21 | -45* | 2 | -11 | 21 | -7
CC(CNC(=O)c1nnc(Cc2ccc(F)cc2)o1)c1ccccc1 (stereo not given) | -6 | 0 | 2 | 0 | 1
Cc1cc(NCCCn2ccnc2)n2nc(C)c(-c3ccccc3)c2n1 | -3 | -1 | -2 | 0 | -1
O=C(N/N=C/c1c[nH]c2ccccc12)c1cccc([N+](=O)[O-])c1 | -18 | 0 | -8 | 1 | -13
COC(=O)c1ccc(COc2ccc(/C=N/N3CCN(C)CC3)cc2)cc1 | 6 | 0 | 1 | 6 | -2
CN(C(=O)CC1C(=O)NCCN1Cc1ccoc1)C1CCOCC1 (stereo not given) | 8 | 1 | 0 | 1 | 2
Cc1cc(C)c(NC(=O)Cn2c(=O)n(-c3ccc(F)cc3)c(=O)c3c(C)c(C(=O)N(C)C)sc32)c(C)c1 | -8 | 0 | 1 | 3 | -1
COc1ccccc1-c1nnc(SCC(=O)c2c(N)n(C3CC3)c(=O)[nH]c2=O)n1C | -17 | 0 | -8 | 2 | -3
CCCCNC(=O)/C(=C\c1ccc([N+](=O)[O-])o1)NC(=O)c1ccccc1 | -39* | 1 | 1 | 3 | -3
Cc1ccsc1/C=N/NC(=O)c1ccc2ccccc2c1 | -49* | 0 | -25 | 0 | -11
CCN1CCN(c2ccc(NC(=O)c3cc(S(=O)(=O)N4CCCC4)ccc3Cl)cc2)CC1 | -42* | 1 | 0 | 3 | -13
CCc1ccc(NC(=S)N2CCCC2)cc1 | 0 | 0 | -9 | 0 | -2
CCOc1ccc(NC(=O)CC2C(=O)N(c3ccccc3)C(=O)N2Cc2cccc(OC)c2)cc1 (stereo not given) | 4 | -1 | 2 | 0 | -1
CC(=O)c1nc(N2C(=O)CC(Cc3cccc(C)c3)C2=O)sc1C (stereo not given) | -53* | 0 | 1 | 4 | -5
CCOc1ccc(NC(=O)N2CC3CCCN3c3ccccc32)cc1 (stereo not given) | 19 | 1 | -7 | 0 | 3
CC(=O)Nc1ccc(-c2cc(C(=O)O)c3c(-c4ccccc4)[nH]nc3n2)cc1 | -39* | 0 | -4 | 1 | 0
Cc1ccc(NC(=O)CSc2nc(-c3cccs3)nc3cc(=O)[nH]n23)cc1C | -6 | -1 | -5 | 2 | -3
CCOc1ccc(NC(=O)CSc2oc(-c3cccs3)nc2S(=O)(=O)c2ccc(C)cc2)cc1 | 3 | 0 | 3 | 4 | -1
O=C(NCCOC(=O)c1ccncc1)c1ccccc1 | 3 | -1 | -1 | 4 | -4
CS(=O)(=O)c1ncc(Cl)c(C(=O)Nc2ccc3ccccc3c2)n1 | -33* | 0 | -7 | 3 | -10
NC(=O)c1c(NC(=O)c2ccccc2Cl)sc2c1CCC2 | 5 | 0 | 36* | 2 | -2
O=C(NCCc1ccc2c(c1)OCCO2)c1cc(S(=O)(=O)N2CCCC2)ccc1Cl | -32* | 0 | 2 | 16 | -6
COc1ccc(CCNC(=O)C(=O)NN=C2CCCCCCC2)cc1OC | -74* | -1 | -3 | 1 | -8
